Data taken from PubChem BioAssay AID1159580 (chemical genetic matrix, 2015).
Values joined by “and” are separate entries in the source; they are usually repeats but may differ in a detail not shown here. Equal values may be shown once. Hit rate of the full screen: of about 5,500 compounds, about 2,000 (36%) were called active. Roughly 18% stayed inconclusive and do not appear here. Rule as the data show it: active = normalized growth mostly below about 0.91 (no sharp cut-off); inconclusive = no clear call, values can overlap the other calls; inactive = mostly above about 0.92. This is one part of the list.

Test: chemical genetic growth profiling, strain panel (AID 1159580);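 also: tested at 20 µM; growth read once vehicle control cultures reached saturation at 30 °C; 1 = growth at the plate median or of vehicle wells; lower values mean less growth of the strain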
Conditions: S. cerevisiae deletion strains, growth OD

Measured: normalized growth

Cc1cc(CC(=O)O)n(C)c1C(=O)c1ccc(Cl)cc1
inactive: locus YAL013W, strain DEP1, hits give low values 1 | locus YAL021C, strain ccr4, hits give low values 1 | locus YAL026C, strain drs2, hits give low values 1.04 | locus YAL030W, strain snc1, hits give low values 1.01 | locus YBL061C, strain skt5, hits give low values 1.04 | locus YBR009C, strain hhf1, hits give low values 0.999 | locus YBR021W, strain FUR4, hits give low values 0.979 | locus YBR023C, strain chs3, hits give low values 1.03 | locus YBR171W, strain sec66, hits give low values 1.04 | locus YBR229C, strain ROT2, hits give low values 0.997 | locus YBR231C, strain swc5, hits give low values 1.02 | locus YBR279W, strain paf1, hits give low values 1.02 | locus YCL011C, strain gbp2, hits give low values 1.03 | locus YCL016C, strain dcc1, hits give low values 1.04 | locus YCL029C, strain bik1, hits give low values 1.02 | locus YCL061C, strain MRC1, hits give low values 1.03 | locus YCL069W, strain vba3, hits give low values 1.04 | locus YCR088W, strain abp1, hits give low values 1.03 | locus YDL005C, strain med2, hits give low values 1.02 | locus YDL035C, strain GPR1, hits give low values 0.989 | locus YDL040C, strain nat1, hits give low values 1.02 | locus YDL074C, strain BRE1, hits give low values 0.978 | locus YDL101C, strain DUN1, hits give low values 1 | locus YDL134C, strain PPH21, hits give low values 1 | locus YDL185W, strain tfp1, hits give low values 0.997 | locus YDL192W, strain arf1, hits give low values 1.01 | locus YDR001C, strain nth1, hits give low values 1.02 | locus YDR069C, strain doa4, hits give low values 1.01 | locus YDR101C, strain arx1, hits give low values 1.01 | locus YDR137W, strain rgp1, hits give low values 1.04 | locus YDR150W, strain NUM1, hits give low values 0.998 | locus YDR159W, strain sac3, hits give low values 1.02 | locus YDR162C, strain NBP2, hits give low values 0.997 | locus YDR195W, strain ref2 1.02 | locus YDR297W, strain sur2, hits give low values 1.03 | locus YDR318W, strain mcm21, hits give low values 1 | locus YDR334W, strain swr1, hits give low values 1.03 | locus YDR335W, strain msn5, hits give low values 1.03 | locus YDR388W, hits give low values 0.998 | locus YDR392W, strain spt3, hits give low values 1.02 | locus YDR502C, strain sam2, hits give low values 0.995 | locus YEL003W, strain gim4, hits give low values 1.02 | locus YEL037C, strain rad23, hits give low values 1.02 | locus YEL061C, strain CIN8 (second series), hits give low values 1.03 | locus YEL061C, strain CIN8, hits give low values 1 | locus YER015W, strain faa2, hits give low values 1.03 | locus YER016W, strain bim1, hits give low values 1.04 | locus YER110C, hits give low values 1 | locus YER111C, strain swi4, hits give low values 1.02 | locus YER155C, strain BEM2 (second series), hits give low values 1.01 | locus YER155C, strain BEM2, hits give low values 0.982 | locus YER167W, strain BCK2, hits give low values 0.992 | locus YFR010W, strain ubp6, hits give low values 1.01 | locus YGL078C, strain dbp3, hits give low values 1 | locus YGL086W, strain mad1, hits give low values 0.998 | locus YGL167C, strain pmr1, hits give low values 1.02 | locus YGL173C, strain kem1, hits give low values 1.02 | locus YGL227W, strain vid30, hits give low values 1.02 | locus YGL240W, strain doc1, hits give low values 1 | locus YGL248W, strain PDE1, hits give low values 0.998 | locus YGL253W, strain hxk2, hits give low values 1.04 | locus YGR078C, strain PAC10, hits give low values 0.988 | locus YGR135W, strain pre9, hits give low values 0.988 | locus YGR229C, strain SMI1, hits give low values 0.998 | locus YGR252W, strain gcn5, hits give low values 0.945 | locus YHR013C, strain ard1, hits give low values 1.05 | locus YHR027C, strain rpn1, hits give low values 1.02 | locus YHR030C, strain SLT2, hits give low values 1 and 1.02 | locus YHR079C, strain IRE1 (second series), hits give low values 1 | locus YHR079C, strain IRE1, hits give low values 1.02 | locus YHR094C, strain hxt1, hits give low values 1 | locus YHR129C, strain ARP1, hits give low values 0.998 | locus YHR142W, strain chs7, hits give low values 1.05 | locus YHR200W, strain rpn10, hits give low values 1.01 | locus YIL066C, strain RNR3, hits give low values 0.994 | locus YIL073C, strain SPO22, hits give low values 1.02 | locus YIL125W, strain kgd1, hits give low values 1.01 | locus YIR030C, strain dcg1, hits give low values 1.01 | locus YJL092W, strain hpr5, hits give low values 1.03 | locus YJL095W, strain BCK1 (second series), hits give low values 1.03 | locus YJL095W, strain BCK1, hits give low values 0.959 and 1.01 | locus YJL115W, strain asf1, hits give low values 1.01 | locus YJL129C, strain trk1, hits give low values 1.06 | locus YJL134W, strain LCB3, hits give low values 1 | locus YJL154C, strain vps35, hits give low values 1.02 | locus YJL164C, strain tpk1, hits give low values 1.02 | locus YJL166W, strain qcr8, hits give low values 1.03 | locus YJL168C, strain set2, hits give low values 1.01 | locus YJL187C, strain SWE1 (second series), hits give low values 0.998 | locus YJL187C, strain SWE1, hits give low values 1.01 | locus YJR043C, strain POL32, hits give low values 0.997 | locus YJR066W, strain TOR1, hits give low values 0.954
